# Several values for one entry are separate records, joined by “and”; a condition that tells them apart may be missing. Equal entries are not always repeated. Results filed as inconclusive are left out. A call without a number means that no potency is given here. More than one record can exist for a structure, and the calls need not agree. Activity calls are given as the source filed them. Unless noted, calls come from the whole dose curve; as a rule, active = well fitted curve in the direction sought with a large enough effect in the repeat runs; inconclusive = weak or mixed curves; inactive = no such curve, though single readings can be large; an effect the other way counts as inactive or inconclusive.
# Experiments:
# [1] = qHTS assay to identify small molecule antagonists of the estrogen receptor alpha (ER-alpha) signaling pathway - cell viability counter screen (AID 743074; calls by dose curve;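 note: HEK293 cells carrying ER-alpha-UAS-bla reporter stimulated with 17beta-estradiol; nearly all actives have a fitted effect of over 45% in size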; note: potency is the fitted concentration of half-maximal effect)
# [2] = qHTS assay to identify small molecule antagonists of the estrogen receptor alpha (ER-alpha) signaling pathway using the BG1 cell line (AID 743080; calls by dose curve; note: nearly all actives have a fitted effect of over 25% in size); conditions: BG1Luc4E2 ERE-luciferase antagonist mode, luminescence; activity change, negative = inhibition: at 70.3 µM (top of the series) unless noted
# Summary of the method: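 Antagonist mode: compounds in DMSO were pinned onto BG1-Luc-4E2 cells alongside 17beta-estradiol agonist, incubated 21.5 h, and ERE-driven luciferase measured with ONE-Glo. Cytotoxicity was multiplexed using CellTiter-Fluor fluorescence.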
# [3] = qHTS assay to identify small molecule antagonists of the estrogen receptor alpha (ER-alpha) signaling pathway using the BG1 cell line - cell viability counter screen (AID 743081);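 note: compound given together with 17beta-estradiol as the ER stimulus; nearly all actives have a fitted effect of over 45% in size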; note: potency is the fitted concentration of half-maximal effect
# [4] = molecular target: Aromatase (Homo sapiens) (UniProt P11511); assay: qHTS assay to identify aromatase inhibitors (AID 743083); note: nearly all actives have a fitted effect of over 55% in size; note: potency is the fitted concentration of half-maximal effect
# Chain of Aromatase (Homo sapiens) (P11511 whole entry, looked up): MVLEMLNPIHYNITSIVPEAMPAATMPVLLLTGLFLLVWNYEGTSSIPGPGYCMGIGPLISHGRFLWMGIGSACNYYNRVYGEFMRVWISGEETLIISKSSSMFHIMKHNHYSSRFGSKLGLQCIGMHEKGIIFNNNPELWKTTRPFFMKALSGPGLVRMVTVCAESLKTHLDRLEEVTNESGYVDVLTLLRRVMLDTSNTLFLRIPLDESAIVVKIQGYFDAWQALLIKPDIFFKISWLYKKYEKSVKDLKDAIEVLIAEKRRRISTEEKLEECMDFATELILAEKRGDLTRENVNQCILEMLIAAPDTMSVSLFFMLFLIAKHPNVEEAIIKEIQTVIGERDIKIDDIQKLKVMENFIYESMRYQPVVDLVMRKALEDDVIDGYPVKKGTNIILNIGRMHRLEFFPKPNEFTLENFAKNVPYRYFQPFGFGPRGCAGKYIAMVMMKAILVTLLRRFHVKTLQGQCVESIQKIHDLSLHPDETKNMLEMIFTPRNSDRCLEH
# [5] = qHTS assay to identify aromatase inhibitors - cell viability counter screen (AID 743084);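 note: cells stimulated with testosterone during compound exposure; nearly all actives have a fitted effect of over 55% in size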; note: potency is the fitted concentration of half-maximal effect
# [6] = molecular target: Aryl hydrocarbon receptor (Homo sapiens) (UniProt P35869); assay: qHTS assay to identify small molecule that activate the aryl hydrocarbon receptor (AhR) signaling pathway (AID 743085); note: nearly all actives have a fitted effect of over 15% in size; note: potency is the fitted concentration of half-maximal effect;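 for activation: HG2L7.5c1 human HepG2 liver cells with stably integrated DRE-driven firefly reporter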
# Chain of Aryl hydrocarbon receptor (Homo sapiens) (P35869 whole entry, looked up): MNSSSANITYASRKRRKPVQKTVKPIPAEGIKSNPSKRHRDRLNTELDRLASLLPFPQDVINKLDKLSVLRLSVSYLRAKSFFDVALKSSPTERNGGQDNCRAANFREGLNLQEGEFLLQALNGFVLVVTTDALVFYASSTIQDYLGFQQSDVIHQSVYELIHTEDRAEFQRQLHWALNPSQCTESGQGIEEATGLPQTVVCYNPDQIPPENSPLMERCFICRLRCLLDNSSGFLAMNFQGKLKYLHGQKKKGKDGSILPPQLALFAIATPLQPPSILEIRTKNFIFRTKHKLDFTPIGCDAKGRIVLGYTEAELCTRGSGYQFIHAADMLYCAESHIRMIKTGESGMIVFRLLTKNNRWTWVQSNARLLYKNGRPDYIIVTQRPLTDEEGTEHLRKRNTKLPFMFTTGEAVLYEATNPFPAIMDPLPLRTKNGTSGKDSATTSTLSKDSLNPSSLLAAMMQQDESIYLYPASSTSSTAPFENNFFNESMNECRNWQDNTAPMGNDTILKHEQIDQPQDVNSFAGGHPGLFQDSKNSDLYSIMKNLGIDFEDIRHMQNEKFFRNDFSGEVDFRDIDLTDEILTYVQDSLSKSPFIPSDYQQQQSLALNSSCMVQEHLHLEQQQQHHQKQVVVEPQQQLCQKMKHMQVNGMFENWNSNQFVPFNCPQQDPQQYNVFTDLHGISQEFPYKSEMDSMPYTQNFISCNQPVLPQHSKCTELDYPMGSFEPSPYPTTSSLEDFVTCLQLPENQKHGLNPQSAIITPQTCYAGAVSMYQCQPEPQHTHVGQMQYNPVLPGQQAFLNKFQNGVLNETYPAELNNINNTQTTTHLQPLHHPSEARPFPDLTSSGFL
# Summary of the method: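 Luminescence (ONE-Glo) from a dioxin-responsive-element luciferase reporter in HG2L7.5c1 HepG2 cells after 24 hr compound exposure at 37C; viability measured by CellTiter-Fluor fluorescence beforehand.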
# [7] = qHTS assay to identify small molecule that activate the aryl hydrocarbon receptor (AhR) signaling pathway - cell viability counter screen (AID 743086);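 note: HepG2 liver cells carrying the AhR DRE luciferase reporter; nearly all actives have a fitted effect of over 45% in size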
# Summary of the method: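 Cytotoxicity counter screen: CellTiter-Fluor signal (30 min, 37 C) in 4000 HepG2 cells/well carrying the DRE-luciferase reporter, following 24 h compound exposure at 37 C.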
# [8] = molecular target: Peroxisome proliferator-activated receptor gamma (Homo sapiens) (UniProt P37231); assay: qHTS assay to identify small molecule antagonists of the peroxisome proliferator-activated receptor gamma (PPARg) signaling pathway (AID 743191; calls by dose curve; note: nearly all actives have a fitted effect of over 30% in size)
# Chain of Peroxisome proliferator-activated receptor gamma (Homo sapiens) (P37231 whole entry, looked up): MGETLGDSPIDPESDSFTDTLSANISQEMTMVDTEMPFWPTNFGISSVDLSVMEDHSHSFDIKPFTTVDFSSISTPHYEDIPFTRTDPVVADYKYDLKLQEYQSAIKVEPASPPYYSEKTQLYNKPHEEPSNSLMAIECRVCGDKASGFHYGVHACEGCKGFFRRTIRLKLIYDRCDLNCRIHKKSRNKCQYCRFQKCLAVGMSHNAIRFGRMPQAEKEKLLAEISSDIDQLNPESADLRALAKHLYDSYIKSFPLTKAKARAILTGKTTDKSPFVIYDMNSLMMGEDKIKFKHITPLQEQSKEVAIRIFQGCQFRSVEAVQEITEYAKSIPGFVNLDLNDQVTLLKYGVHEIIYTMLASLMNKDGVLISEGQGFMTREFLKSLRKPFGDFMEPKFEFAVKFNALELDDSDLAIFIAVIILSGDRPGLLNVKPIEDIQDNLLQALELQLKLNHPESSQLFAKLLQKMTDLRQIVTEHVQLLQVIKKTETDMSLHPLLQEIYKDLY
# Summary of the method: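 Beta-lactamase reporter under UAS control in HEK293H PPARg-bla cells; compound treatment 17 h at 37C. Read-out: fluorescence intensity after 1 h room-temperature incubation with LiveBLAzer B/G FRET substrate.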
# [9] = qHTS assay to identify small molecule antagonists of the peroxisome proliferator-activated receptor gamma (PPARg) signaling pathway - cell viability counter screen (AID 743194); conditions: Potency: co-treated with 50 nM rosiglitazone unless noted; note: nearly all actives have a fitted effect of over 55% in size; note: potency is the fitted concentration of half-maximal effect
# Summary of the method: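 Viability was measured as CellTiter-Glo luminescence in GeneBLAzer PPARg UAS-bla HEK293H cells. These cells had been exposed 17 h at 37 C to compounds together with rosiglitazone at 50 nM final, with the beta-lactamase readout taken in the same wells.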
# [10] = qHTS assay for small molecule agonists of the antioxidant response element (ARE) signaling pathway (AID 743202; active = well fitted activation curve with a large enough effect in the signal ratio in the repeat runs, not every such curve was filed as active; the % refers to the signal ratio; note: potency is the fitted concentration of half-maximal effect)
# Summary of the method: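 Quantitative high-throughput format in HepG2 cells bearing an integrated ARE-beta-lactamase reporter. Compound exposure lasted 16 h at 37 C, and fluorescence was read 2 h after adding LiveBLAzer B/G substrate at room temperature.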
# [11] = qHTS assay for small molecule agonists of the antioxidant response element (ARE) signaling pathway - cell viability counter screen (AID 743203; calls by dose curve; note: nearly all actives have a fitted effect of over 55% in size)
# Summary of the method: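 HepG2 cells carrying ARE-driven beta-lactamase; 2,000 cells/well; 5 hrs plating; compound pinned from DMSO; 16 hrs 37C/5% CO2; CellTiter-Glo added; 30 min RT; luminescence.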
# [12] = qHTS assay for small molecule activators of the heat shock response signaling pathway - cell viability counter screen (AID 743209); note: nearly all actives have a fitted effect of over 50% in size; note: potency is the fitted concentration of half-maximal effect
# Summary of the method: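 Luminescence from CellTiter-Glo, added after the beta-lactamase FRET read, gave the viability signal. Cells were HSE-bla HeLa treated with DMSO-dissolved compounds for 5 h at 37 C following overnight plating.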
# [13] = qHTS assay for small molecule activators of the heat shock response signaling pathway (AID 743210; active = well fitted activation curve with a large enough effect in the signal ratio in the repeat runs, with a control signal flat, not every such curve was filed as active; the % refers to the signal ratio;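 note: HeLa cells with beta-lactamase reporter driven by heat shock elements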)
# Summary of the method: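 HeLa HSE-bla cells, overnight plating; cpd in DMSO 5 h, 37 C; LiveBLAzer B/G FRET substrate 2.5 h RT; fluorescence intensity read.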
# [14] = qHTS assay to identify small molecule agonists of the peroxisome proliferator-activated receptor delta (PPARd) signaling pathway - cell viability counter screen (AID 743211); note: nearly all actives have a fitted effect of over 55% in size; note: potency is the fitted concentration of half-maximal effect
# Summary of the method: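 Viability was measured as CellTiter-Glo luminescence (30 min, room temperature) in the same wells as the beta-lactamase readout. GeneBLAzer PPARd UAS-bla HEK293H cells received compound after 5 h plating and were incubated 17 h at 37 C.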
# [15] = molecular target: Peroxisome proliferator-activated receptor delta (Homo sapiens) (UniProt Q03181); assay: qHTS assay to identify small molecule agonists of the peroxisome proliferator-activated receptor delta (PPARd) signaling pathway (AID 743212; calls by dose curve)
# Chain of Peroxisome proliferator-activated receptor delta (Homo sapiens) (Q03181 whole entry, looked up): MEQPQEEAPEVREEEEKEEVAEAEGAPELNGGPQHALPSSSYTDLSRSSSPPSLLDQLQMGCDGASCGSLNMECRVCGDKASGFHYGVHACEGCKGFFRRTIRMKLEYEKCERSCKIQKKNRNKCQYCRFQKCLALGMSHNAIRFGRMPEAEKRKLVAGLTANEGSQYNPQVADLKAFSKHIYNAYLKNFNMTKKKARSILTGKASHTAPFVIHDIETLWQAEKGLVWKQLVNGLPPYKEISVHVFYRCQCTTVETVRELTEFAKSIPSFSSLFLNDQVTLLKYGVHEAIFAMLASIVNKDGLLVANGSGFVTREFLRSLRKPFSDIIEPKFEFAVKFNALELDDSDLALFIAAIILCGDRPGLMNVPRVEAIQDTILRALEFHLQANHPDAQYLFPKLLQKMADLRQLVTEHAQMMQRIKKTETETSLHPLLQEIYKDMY
# Summary of the method: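 HEK293H PPARd-bla cells; 5 h preincubation 37 C/5% CO2; compound (DMSO) 37 C; LiveBLAzer B/G FRET substrate 2 h RT; fluorescence intensity.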
# [16] = qHTS assay to identify small molecule antagonists of the thyroid receptor (TR) signaling pathway (AID 743065); note: nearly all actives have a fitted effect of over 55% in size; note: potency is the fitted concentration of half-maximal effect
# Summary of the method: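 Antagonism measured as loss of luciferase signal in GH3 cells stably carrying a TRE-luciferase reporter, co-treated with compound and T3 (1 nM final) for 23.5 h at 37 C. Viability was read in the same well by CellTiter-Fluor.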
# [17] = test system: thyroid hormone receptor (rat, GH3 cells); assay: qHTS assay to identify small molecule agonists of the thyroid receptor (TR) signaling pathway (AID 743066; calls by dose curve)
# [18] = molecular target: Estrogen receptor (Homo sapiens) (UniProt P03372); assay: qHTS assay to identify small molecule antagonists of the estrogen receptor alpha (ER-alpha) signaling pathway (AID 743069; active = well fitted curve in the direction sought with a large enough effect in the signal ratio in the repeat runs, not every such curve was filed as active; the % refers to the signal ratio)
# Chain of Estrogen receptor (Homo sapiens) (P03372 whole entry, looked up): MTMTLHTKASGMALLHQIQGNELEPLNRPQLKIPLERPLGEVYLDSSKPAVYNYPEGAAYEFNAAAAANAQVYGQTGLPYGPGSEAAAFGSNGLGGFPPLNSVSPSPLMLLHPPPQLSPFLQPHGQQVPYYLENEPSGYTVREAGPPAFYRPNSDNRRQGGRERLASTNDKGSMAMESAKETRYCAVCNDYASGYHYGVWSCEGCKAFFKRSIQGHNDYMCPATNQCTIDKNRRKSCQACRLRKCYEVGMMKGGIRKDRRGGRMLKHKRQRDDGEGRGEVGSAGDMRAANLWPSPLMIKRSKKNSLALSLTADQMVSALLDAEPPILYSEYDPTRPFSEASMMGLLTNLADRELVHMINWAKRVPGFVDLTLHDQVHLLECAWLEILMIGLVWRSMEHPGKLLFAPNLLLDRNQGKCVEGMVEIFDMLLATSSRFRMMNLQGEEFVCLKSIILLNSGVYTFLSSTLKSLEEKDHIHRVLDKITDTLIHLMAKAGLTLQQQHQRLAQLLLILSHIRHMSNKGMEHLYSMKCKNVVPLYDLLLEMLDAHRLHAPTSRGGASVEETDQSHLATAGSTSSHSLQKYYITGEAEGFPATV
# Summary of the method: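 ER-alpha-UAS-bla GripTite HEK293 line; 2% charcoal-stripped FBS overnight; plated, 4 hr 37C/5% CO2; cpd in DMSO + 17beta-estradiol, 18 hr 37C; LiveBLAzer B/G FRET substrate 2 hr RT; fluorescence intensity.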
# [19] = molecular target: Estrogen receptor (Homo sapiens) (UniProt P03372); assay: qHTS assay to identify small molecule agonists of the estrogen receptor alpha (ER-alpha) signaling pathway (AID 743075; calls by dose curve;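 note: HEK293 GripTite cells with ER-alpha and UAS-driven beta-lactamase reporter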)
# [20] = molecular target: Estrogen receptor (Homo sapiens) (UniProt P03372); assay: qHTS assay to identify small molecule agonists of the estrogen receptor alpha (ER-alpha) signaling pathway using the BG1 cell line (AID 743079); note: nearly all actives have a fitted effect of over 20% in size
structure (smiles),measurement,setting,value
CNC,Potency,[1],inactive
same,Potency,[2],inactive
same,Potency,[3],inactive
same,Potency,[4],inactive
same,Potency,[5],inactive
same,Potency,[6],inactive
same,Potency,[7],inactive
same,Potency,[8],inactive
same,Potency,[9],inactive
same,Potency,[10],inactive
same,Potency,[11],inactive
same,Potency,[12],inactive
same,outcome,[13],inactive
same,Potency,[14],inactive
same,outcome,[15],inactive
C=CCOC(Cn1ccnc1)c1ccc(Cl)cc1Cl (centres undefined),Potency,[16],23.7 µM (active) and 61.3 µM (active) and 30.6 µM (active)
same,Potency,[17],inactive
same,Potency,[1],inactive
same,Potency,[3],inactive
same,Potency,[4],944 nM (active) and 387 nM (active) and 433 nM (active)
same,Potency,[5],inactive
same,Potency,[7],inactive
same,Potency,[8],inactive
same,Potency,[9],inactive
same,Potency,[11],inactive
same,Potency,[12],inactive
same,Potency,[14],49 µM (active) and inactive
Oc1ccccc1-c1ccccc1,Potency,[17],inactive
same,Potency,[18],inactive
same,Potency,[1],inactive
same,Potency,[19],inactive
same,Potency,[20],inactive
same,Potency,[2],inactive
same,Potency,[3],inactive
same,Potency,[4],inactive
same,Potency,[5],inactive
same,Potency,[6],inactive and 24.9 µM (active)
same,Potency,[7],inactive
same,Potency,[8],inactive
same,Potency,[9],inactive
same,Potency,[10],55.8 µM (active)
same,Potency,[11],inactive
same,Potency,[12],inactive
same,Potency,[14],inactive
same,outcome,[15],inactive
CCC[N+]1(C)CCCC1,Potency,[1],inactive
same,Potency,[3],inactive
same,Potency,[7],inactive
same,Potency,[9],inactive
same,Potency,[10],inactive
same,Potency,[11],inactive
same,Potency,[12],inactive
same,outcome,[13],inactive
same,Potency,[14],inactive
same,outcome,[15],inactive
CCCC[n+]1ccc(C)cc1,Potency,[17],inactive
same,Potency,[1],inactive and 48.7 µM (active)
same,Potency,[3],inactive
same,Potency,[4],inactive and 19.4 µM (active)
same,Potency,[5],inactive
same,Potency,[7],inactive
same,Potency,[9],inactive and 48.7 µM [setting not given] (active)
same,Potency,[10],3.91 µM (active) and 4.33 µM (active) and inactive
same,Potency,[11],inactive
same,Potency,[12],54.7 µM (active) and inactive
same,outcome,[13],inactive
same,Potency,[14],inactive and 48.7 µM (active)
O=C(O)C(Cl)(Cl)Cl,Potency,[16],inactive
same,Potency,[17],inactive
same,Potency,[1],inactive
same,Potency,[3],inactive
same,Potency,[4],inactive
same,Potency,[5],inactive
same,Potency,[7],inactive
same,Potency,[8],inactive
same,Potency,[9],inactive
same,Potency,[10],inactive
same,Potency,[11],inactive
same,Potency,[12],inactive
same,outcome,[13],inactive
same,Potency,[14],inactive
same,outcome,[15],inactive
CN(C)[C@@H]1C(=O)C(C(N)=O)=C(O)[C@@]2(O)C(=O)C3=C(O)c4c(O)cccc4[C@@](C)(O)[C@H]3[C@H](O)[C@@H]12,Potency,[17],inactive
same,Potency,[1],inactive
same,Potency,[3],inactive
same,Potency,[4],inactive
same,Potency,[5],inactive
same,Potency,[6],inactive
same,Potency,[7],inactive
same,Potency,[8],inactive
same,Potency,[9],inactive
same,Potency,[10],inactive
same,Potency,[11],inactive
same,Potency,[12],inactive
same,Potency,[14],inactive
CC[n+]1ccccc1,Potency,[17],inactive
same,Potency,[1],inactive
same,Potency,[2],inactive
same,Potency,[3],inactive and 30.4 µM (active)
same,Potency,[4],inactive and 54 µM (active)
same,Potency,[5],inactive and 54 µM (active)
same,Potency,[7],inactive
same,Potency,[8],inactive
same,Potency,[9],inactive
same,Potency,[10],inactive and 2.71 µM (active)
same,Potency,[11],inactive
same,Potency,[12],inactive
same,Potency,[14],inactive
CCCC[n+]1ccccc1C,Potency,[1],inactive
same,Potency,[3],inactive
same,Potency,[4],inactive
same,Potency,[5],inactive
same,Potency,[7],inactive
same,Potency,[9],inactive
same,Potency,[11],inactive
same,Potency,[12],inactive
same,outcome,[13],inactive
same,Potency,[14],inactive
O=C(O)COc1ccc(Cl)cc1Cl,Potency,[1],inactive
same,Potency,[3],inactive
same,Potency,[7],inactive
same,Potency,[9],inactive
same,Potency,[10],inactive
same,Potency,[11],inactive
same,Potency,[12],inactive
same,Potency,[14],inactive
same,outcome,[15],inactive
CCCCCCCCCCn1cc[n+](C)c1,"activity change, negative = inhibition",[2],-3.71% [at 95 µM] (active)
same,Potency,[5],24.6 µM (active) and inactive
same,Potency,[6],inactive
same,Potency,[7],inactive
same,Potency,[8],inactive
same,Potency,[9],22.1 µM [setting not given] (active) and 24.6 µM [setting not given] (active) and 4.89 µM [setting not given] (active)
same,Potency,[10],2.19 µM (active) and 4.85 µM (active) and 2.16 µM (active)
same,Potency,[11],inactive
same,Potency,[12],39.3 µM (active)
same,outcome,[13],inactive
same,Potency,[14],4.41 µM (active) and 24.6 µM (active) and 35.6 µM (active)
O=c1[nH]c(=O)n(Cl)c(=O)n1Cl,Potency,[17],inactive
same,Potency,[1],inactive
same,Potency,[3],inactive
same,Potency,[4],inactive
same,Potency,[5],inactive
same,Potency,[6],inactive
same,Potency,[7],inactive
same,Potency,[8],inactive
same,Potency,[9],inactive
same,Potency,[10],inactive
same,Potency,[11],inactive
same,Potency,[12],inactive
same,Potency,[14],inactive
CCCCCCCCCCCCn1cc[n+](C)c1,Potency,[10],inactive
same,outcome,[13],inactive
O=C(O)CCl,Potency,[16],inactive
same,Potency,[17],inactive
same,Potency,[1],inactive
same,Potency,[3],inactive
same,Potency,[4],inactive
same,Potency,[5],inactive
same,Potency,[7],inactive
same,Potency,[8],inactive
same,Potency,[9],inactive
same,Potency,[10],inactive
same,Potency,[11],inactive
same,Potency,[12],inactive
same,outcome,[13],inactive
same,Potency,[14],inactive
COCC(=O)N(c1c(C)cccc1C)C(C)C(=O)OC (centres undefined),Potency,[18],inactive
same,Potency,[1],inactive
same,Potency,[19],inactive
same,Potency,[20],inactive
same,Potency,[2],inactive
same,Potency,[3],inactive
same,Potency,[4],inactive
same,Potency,[5],inactive
same,Potency,[6],inactive
same,Potency,[7],inactive
same,Potency,[8],inactive
same,Potency,[9],inactive
same,Potency,[10],inactive
same,Potency,[11],inactive
same,Potency,[12],inactive
same,outcome,[13],inactive
same,Potency,[14],inactive
same,outcome,[15],inactive
COP(=O)(OC)C(O)C(Cl)(Cl)Cl (centres undefined),Potency,[16],inactive
same,Potency,[17],inactive
same,Potency,[1],inactive
same,Potency,[3],inactive
same,Potency,[4],inactive
same,Potency,[5],inactive
same,Potency,[6],inactive
same,Potency,[7],inactive
same,Potency,[9],inactive
same,Potency,[11],inactive
same,Potency,[12],inactive
same,outcome,[13],inactive
same,Potency,[14],inactive
same,outcome,[15],inactive

# — PubChem BioAssay (Tox21)
